From PubChem BioAssay
This is a sample that favours compounds with a hit; in the whole collection about 2.3% have one here.
M1 antag: human CHRM1 antagonism; AID 588852; inhibition, % at 3 µM; 360,000 tested, 1.3% active; CHO-K1 hM1, Fluo-8 calcium fluorescence, ACh EC80 antagonist;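 active = percent inhibition above its own plate's cutoff, namely the mean of that plate's compound wells plus 3 SD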;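 note: peak over basal fluorescence ratio during 140 s after agonist addition; 0% = ACh EC80 plus DMSO and 100% = DMSO alone without agonist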
Target sequence (P11229 whole entry, looked up): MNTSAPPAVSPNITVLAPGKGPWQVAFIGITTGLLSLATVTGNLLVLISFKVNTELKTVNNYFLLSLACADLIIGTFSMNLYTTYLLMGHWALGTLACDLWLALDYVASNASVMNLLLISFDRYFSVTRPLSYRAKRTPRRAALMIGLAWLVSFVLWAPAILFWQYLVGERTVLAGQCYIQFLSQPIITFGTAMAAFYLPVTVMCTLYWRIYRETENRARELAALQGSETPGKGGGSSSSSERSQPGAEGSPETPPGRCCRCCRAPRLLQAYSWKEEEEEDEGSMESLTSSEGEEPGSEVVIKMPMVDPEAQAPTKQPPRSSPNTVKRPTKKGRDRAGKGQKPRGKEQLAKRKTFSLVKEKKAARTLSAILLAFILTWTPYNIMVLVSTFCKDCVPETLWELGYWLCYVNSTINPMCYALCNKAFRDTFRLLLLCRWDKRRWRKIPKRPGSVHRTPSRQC
M1 PAM parental: M1 PAM counterscreen hit in parental CHO-K1 cells. activation, % at 3 µM. 360,000 tested, 0.02% active. ATP EC20, Fluo-8 calcium fluorescence; 0% at ATP EC20, 100% at ATP max;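 active = activation above the run cutoff, the mean activation of all test compounds plus 3 SD, cut at about 40% in these data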;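 note: peak over basal fluorescence ratio in a 140 s read after ATP addition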
M1 ag parental: M1 agonist counterscreen hit in parental CHO-K1 cells | Fluo-8 calcium fluorescence; scaled to maximal ATP response, vehicle zero | activation, % at 3 µM | 360,000 tested, 0.48% active | AID 602248; in the data active = activation above about 15%;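 note: untransfected CHO-K1 host cells lacking M1 receptor as counterscreen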
CHRM1 PAM: positive allosteric modulators of human M1 muscarinic receptor. P11229. CHO-K1 hM1, Fluo-8 calcium fluorescence, ACh EC20; 0% = ACh EC20, 100% = maximal ACh. activation, % at 3 µM. 360,000 tested, 0.088% active. AID 588819; in the data active = activation above about 19%, passing the limit was not always enough
M1 ag: human M1 muscarinic receptor agonism; 360,000 tested, 0.33% active; P11229; activation, % at 3 µM; AID 588814; CHO-K1 hM1, Fluo-8 calcium fluorescence, agonist mode; 0% DMSO, 100% acetylcholine EC100;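 active = activation above the run's mean compound activation plus 3 SD, cut at about 16% in these data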;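 note: peak over basal fluorescence ratio within a 140 s kinetic read after compound addition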
CHO-K1 Ca antag: counter-screen for M1 antagonists: effect in parental CHO-K1 cells; ATP-induced calcium, Fluo-8 fluorescence; inhibition, % at 3 µM; 360,000 tested, 0.6% active; AID 602250;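 active = inhibition above a per-plate cutoff, the plate's mean sample inhibition plus 3 SD, cut at about 24% in these data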;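 note: 0% = DMSO plus EC80 ATP and 100% = DMSO alone without ATP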
* hit, by the source's call.

SMILES	M1 antag	M1 PAM parental	M1 ag parental	CHRM1 PAM	M1 ag	CHO-K1 Ca antag
O=[N+]([O-])CC(c1ccccc1)c1c[nH]c2ccccc12 (stereo not given)	-15	7	0	13	-2	-7
O=C(Nc1nnc(SCc2ccccn2)s1)C1CC(=O)N(c2ccc(F)cc2)C1 (stereo not given)	25*	-27	0	1	-2	3
COc1ccc(CCC(=O)NCCS(=O)(=O)N2CCN(c3ccccc3)CC2)cc1	-3	1	9	16	4	-4
CC(C)CCN1CCN(Cc2cccc(-n3cccn3)c2)CC1CCO (stereo not given)	0	-9	0	-2	-7	4
COc1cccc(Nc2nc3cc(C)ccc3cc2C)c1	-6	-14	0	-1	-7	26*
C#CCN(C)CC/C=C1\c2ccccc2CSc2ccccc21	79*	7	0	-20	-6	-14
CCOc1ccc(NS(=O)(=O)c2ccc(C(=O)NCC3(N(C)C)CCCCC3)cc2)cc1	6	-3	19*	6	8	10
CNc1cccc(-c2cc(OC)ccc2OC)n1	42*	9	4	-22	-8	4
CC(=O)Nc1sc2c(c1C(c1ccccn1)N1CCCC1)CCCC2 (stereo not given)	14	-18	0	-6	4	0
COc1ccc(CCNC(=O)C(=O)NCC2OCCN2S(=O)(=O)c2cccs2)cc1 (stereo not given)	-6	4	5	5	-2	4
N#C/C(=N\Nc1cccc(C(F)(F)F)c1)C(=O)c1csc(-c2cccnc2)n1	8	-1	10	3	12	24*
Cc1ccc(S(=O)(=O)CCC(=O)OCC(=O)N(C)CC(=O)Nc2ccc(F)cc2)cc1	20*	-3	0	-11	-3	-1
O=C(NC(=S)NCC1CCCO1)c1ccc(Cl)cc1Cl (stereo not given)	-3	20	15*	1	-6	-4
COc1ccc(C(=O)N2c3ccc(F)cc3CCC2C)cc1OC (stereo not given)	7	-6	0	-4	-5	16
COc1ccc(Cc2nnc(NC(=O)c3ccccc3Cl)s2)cc1OC	-15	16	22*	8	-2	-1
CC1CC(C)CN(CCCCOc2ccc([N+](=O)[O-])cc2)C1 (stereo not given)	24*	21	1	-24	-8	-10
CCC(c1nnnn1C1CCCC1)N1CCN(C/C=C/c2ccccc2)CC1 (stereo not given)	-20	14	6	-4	-3	-10
CCOC(=O)NC(=O)C(/C=N/c1sccc1C(=O)OC)=C(\C)O	-4	21	1	9	-7	-16
FC(F)Sc1ccc(NC(=S)NCC2CCCCC2)cc1	31*	6	13	-16	1	17
CCCCCCCOC(=O)C[N+](C)(C)CCOC1CC2CCC1(C)C2(C)C (stereo not given)	11	32	27*	5	-4	5
O=C(Nc1cccc(Cl)c1)c1ccc(F)c(S(=O)(=O)NCc2ccc3c(c2)OCO3)c1	4	12	3	-3	-5	5
Cc1ccc(-c2ccc(/C=C3\SC(N4CCOCC4)=NC3=O)o2)cc1	1	8	2	3	-6	-1
COc1cccc(CN(C)C(=O)CSc2nc3ccccc3[nH]2)c1OC	0	1	4	6	-4	-10
Cc1ccccc1NS(=O)(=O)c1ccc2c(c1)n(C)c(=O)n2C	1	4	15*	7	-4	9
COc1cc(C(=O)N2CCCC(c3cc(C(=O)NCc4ccc(F)cc4)no3)C2)cc(OC)c1C (stereo not given)	-17	18	1	3	-5	-13
SMILES	M1 antag	M1 PAM parental	M1 ag parental	CHRM1 PAM	M1 ag	CHO-K1 Ca antag
Cc1ccccc1C(=O)Nc1cccc(C(=O)Nc2ccccc2C(=O)O)c1	7	-21	0	5	-2	26*
COc1ccc(C#Cc2ccc3c(c2)O[C@@H](CN(C)C(=O)Nc2cccc(OC)c2)[C@H](C)CN([C@@H](C)CO)S3(=O)=O)cc1	4	-6	1	-12	-3	13
CCOC(=O)CSc1nc2c(sc(=S)n2-c2ccccc2OC)c(=O)n1Cc1ccco1	3	-1	0	-7	-3	28*
Cc1ccc(N=C2SC(C(=O)NCCc3ccccc3)CC(=O)N2C)cc1C (stereo not given)	14	17	2	-17	-7	-9
O=C1c2cccc3c(N4CCCCC4)ccc(c23)C(=O)N1CCO	1	1	17*	3	12	1
COc1cc(C(C)=O)ccc1OCC(=O)OCCCOC(=O)COc1ccc(C(C)=O)cc1OC	0	-3	2	7	-3	-8
O=C(Cc1ccc(Br)cc1)Nc1ncc([N+](=O)[O-])s1	35	-31	16*	-12	8	24*
CCCCCCCCCCCCCCCCn1cc[n+](C)c1	42*	2	0	-30	-10	7
COc1ccc(C(=O)/C=C2\Sc3ccccc3N2C)cc1	-8	28	1	11	-10	-9
Cc1nn(C(=O)c2nn(C)cc2[N+](=O)[O-])c(C)c1Br	3	-8	0	-7	-8	2
Cc1ccc(S(=O)(=O)Nc2ccc3cn[nH]c3c2)c(C)c1	-5	0	5	6	7	-2
Cc1cccc(NC(=O)COC(=O)CCc2c[nH]c3ccccc23)c1	-8	9	5	6	-2	-16
Cn1c(N2CCCC2)nc2c1c(=O)n(Cc1ccc(Cl)cc1)c(=O)n2C	8	-6	0	-3	-3	23
Cc1sc(NC(=O)C2CCCO2)c(C(N)=O)c1C (stereo not given)	-13	21	0	12	-3	-12
CCOC(=O)c1ccc2c(c1)n(CC)c(/C=C/N(C)c1ccccc1)[n+]2CC	19	11	1	-13	-9	-10
CCN(CC)CCC=C(c1cccs1)c1cccs1	96*	2	0	-28	-6	-7
O=C(C1CCN(c2nnc(-n3cccc3)s2)CC1)N1CCN(c2cccc(C(F)(F)F)c2)CC1	40*	1	1	-22	-3	4
O=C(NCCN1CCN(c2cccc(Cl)c2)CC1)Nc1ccccc1	7	7	8	-7	-3	-14
CC(C)c1ccc(/C=C2\SC(=O)N(CC(=O)NC3C=CS(=O)(=O)C3)C2=O)cc1 (stereo not given)	43*	-5	9	-15	-1	12
CCN=C1SC(C(=O)Nc2ccc(OCC)cc2)CC(=O)N1CC (stereo not given)	17	8	6	-13	2	4
O=C(NNC(=S)NC(=O)C12CC3CC(CC(C3)C1)C2)c1ccncc1	15	-5	46*	-23	58*	2
